# Only a selection was taken, and hits are over-represented in it overall.
# DUX4 txn inh – DUX4-mediated transcription inhibition; 293T-iDUX4 ZSCAN4-Gaussia luciferase reporter, 24 h; active compounds read low; AID 1224904; activity change, negative = inhibition, % (test concentration not listed); 0.8% of 37,000 active;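 active means mean inhibition of at least 10% in the main channel, exceeding the control channel by a set limit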
# Hits are given with their value; i = inactive; ! = a repeat was not active.
SMILES,DUX4 txn inh
C[C@@H]1CN([C@H](C)CO)C(=O)c2c(c3ccccc3n2C)-c2ccccc2CO[C@@H]1CN(C)Cc1ccncc1,i
C[C@H](CO)N1C[C@H](C)[C@@H](CN(C)Cc2cccc(C(F)(F)F)c2)OCc2ccccc2-c2c(n(C)c3ccccc23)C1=O,-54
C[C@H](CO)N1C[C@H](C)[C@H](CN(C)S(=O)(=O)CC(F)(F)F)OCc2ccccc2-c2c(n(C)c3ccccc23)C1=O,-33
CO[C@H]1CN(C)C(=O)c2cc(NS(=O)(=O)c3ccccc3F)ccc2OC[C@H](C)NC[C@H]1C,i
C[C@H](CO)N1C[C@H](C)[C@H](CN(C)Cc2ccc3c(c2)OCO3)OCc2cnnn2CCCC1=O,i
CC[C@H]1CC=CC[C@@H](C)Oc2ccccc2C(=O)N(C)[C@H](C)C(=O)N1 (mixture of isomers),i
COc1cccc(NC(=O)N2CC(=O)N3[C@@H](CO)[C@H](c4ccc(C#CC5CCCCC5)cc4)[C@@H]3C2)c1,-47.4
CCCNC(=O)N1[C@H](C#N)[C@@H](c2ccccc2-c2ccccc2F)[C@@H]1CO,i
COCC(=O)N1[C@@H](CO)[C@@H](c2ccccc2)C12CN(C(=O)NC1CCCCC1)C2,i
C[C@@H]1CN([C@@H](C)CO)C(=O)c2cc(C#C[C@@H](C)O)cnc2O[C@H]1CN(C)C(=O)CN1CCOCC1,i
COc1ccc(C#Cc2ccc3c(c2)[C@@H]2[C@@H](CCN2C(=O)c2ccccc2F)[C@@H](CO)N3)cc1,i
c1ncc(-c2ccc(C3[C@@H]4CN(Cc5cocn5)C[C@H]3N4)cc2)cn1 (stereo partly drawn),i
CCCC(=O)N1CC2(C1)CN(Cc1ccc(Cl)cc1)[C@@H](CO)c1[nH]c3cc(OC)ccc3c12,-85
O=C(C[C@@H]1CC[C@H]2[C@@H](COC[C@H](O)CN2Cc2cccc(C(F)(F)F)c2)O1)NCCc1ccncc1,i
O=C(CN1CCOCC1)N1CCCCN2[C@H](CO)[C@@H](c3ccc(C#Cc4ccccc4F)cc3)[C@@H]2C1,-36
CC(=O)N1CC(=O)N2[C@H](CO)[C@@H](c3ccc(C#Cc4cccnc4)cc3)[C@H]2C1,i
COc1ccc2c3c(n(C)c2c1)[C@H](CO)NCC31CN(Cc2ccccc2Cl)C1,i
O=C(Nc1cccc(F)c1)N1C[C@@H]2N[C@H](C1)C2c1ccc(-c2cncnc2)cc1 (stereo partly drawn),i
COc1ccc(NC(=O)Nc2ccc3c(c2)C(=O)N([C@@H](C)CO)C[C@@H](C)[C@H](CN(C)C(=O)c2ccccc2)OCCCC[C@@H](C)O3)cc1,i
COc1ccc2c3c([nH]c2c1)[C@H](CO)N(C(=O)CN(C)C)CC31CN(C(=O)c2ccncc2)C1,i
COCC(=O)N1CC[C@@H]2[C@H]1c1cc(-c3ccccc3)ccc1N(C)[C@H]2CO,i
C[C@@H]1CN([C@@H](C)CO)C(=O)c2ccccc2-c2ccccc2CO[C@@H]1CN(C)Cc1ccc(O)cc1,i
Cc1ccc(-c2ccccc2[C@H]2[C@@H](C#N)N(C(=O)NC3CCCC3)[C@H]2CO)cc1,i
O=C(C[C@@H]1CC[C@H]2[C@@H](COC[C@@H](O)CN2S(=O)(=O)c2ccc(Oc3ccccc3)cc2)O1)Nc1ccccc1,i
CCc1cnc(N2[C@H](C#N)[C@@H](c3ccc(C#CC(C)C)cc3)[C@@H]2CO)s1,i
SMILES,DUX4 txn inh
C[C@@H]1C(=O)N[C@@H](c2ccc(F)cc2)CC=CC[C@H](C)Oc2ccccc2C(=O)N1C (mixture of isomers),i
C[C@H]1CN([C@@H](C)CO)C(=O)c2c(c3ccccc3n2C)-c2ccccc2CO[C@@H]1CN(C)C,i
OC[C@@H]1[C@@H](c2ccc(C#Cc3ccccc3F)cc2)[C@H]2CN(Cc3cncnc3)CCCCN12,i
CCC(=O)N(C)C[C@@H]1Oc2cc(-c3ccccc3C)ccc2S(=O)(=O)N([C@H](C)CO)C[C@H]1C,i
CO[C@@H]1CC[C@H]2CCN(C)C(=O)C[C@@H](c3ccccc3)CN(C)C(=O)c3cccc(C#N)c3OC[C@@H]1O2,i
Fc1ccccc1-c1ccc(C2[C@@H]3CN(Cc4ccccn4)C[C@H]2N3)cc1 (stereo partly drawn),-22!
CO[C@@H]1CN(C)C(=O)c2cc(NC(=O)C3CC3)ccc2OC[C@@H](C)N(Cc2ccccc2C(=O)O)C[C@H]1C,i
COc1ccc2c3c(n(C)c2c1)[C@H](CO)N(C(=O)c1ccncc1)CC31CN(C(C)=O)C1,i
C[C@@H]1CN([C@H](C)CO)C(=O)c2c(c3ccccc3n2C)-c2ccccc2CO[C@H]1CN(C)Cc1cccc2c1OCCCO2,-32
COc1ccc(CN2CC3(CN(C(=O)c4ccccc4)C3)c3c([nH]c4cc(OC)ccc34)[C@@H]2CO)cc1,-51
CC(=O)N1CC[C@@H]2[C@@H](CO)Nc3ccc(C#Cc4cccnc4)cc3[C@@H]21,i
COC(=O)C[C@H]1CC[C@H]2[C@@H](COC[C@@H](O)CN2C(=O)Nc2ccccc2OC)O1,i
C[C@@H]1CN([C@H](C)CO)C(=O)c2ccccc2-c2ccccc2CO[C@@H]1CN(C)Cc1cccc(F)c1,i
C[C@@H]1C(=O)N[C@@H](c2cccc(Cl)c2)CC=CC[C@H](C)Oc2ccccc2C(=O)N1C (mixture of isomers),i
C[C@@H]1CC=CC[C@@H](c2cccc(Cl)c2)NC(=O)[C@H](C)N(C)C(=O)c2ccccc2O1 (mixture of isomers),i
C[C@H](CO)N1C[C@H](C)[C@H](CN(C)Cc2cccc3c2OCCCO3)OCc2ccccc2-c2ccccc2C1=O,i
CC(C)CC#Cc1ccc([C@H]2[C@@H](CO)N3C(=O)CN(C(=O)c4ccccn4)C[C@@H]23)cc1,i
COc1cccc(CN2[C@@H](CO)[C@@H](c3ccccc3)C23CN(C(=O)C2CC2)C3)c1,i
CCCC(=O)N1CCC2(CC1)CN(Cc1nccs1)[C@H](CO)c1[nH]c3cc(OC)ccc3c12,i
O=C(c1ccccc1)N1CC[C@H]2[C@H](CO)Nc3ccc(C#Cc4cccc(F)c4)cc3[C@H]21,i
Cc1cccc(-c2ccc(C3[C@@H]4CN(C(=O)Cc5ccncc5)C[C@H]3N4)cc2)c1 (stereo partly drawn),i
C[C@@H]1CN([C@H](C)CO)C(=O)c2c(c3ccccc3n2C)-c2ccccc2CO[C@@H]1CN(C)S(=O)(=O)CC(F)(F)F,i
C[C@H]1CN([C@@H](C)CO)C(=O)c2c(c3ccccc3n2C)-c2ccccc2CO[C@H]1CN(C)S(C)(=O)=O,i
COc1cccc(S(=O)(=O)N2[C@@H]3CNC[C@H]2C3c2ccc(-c3ccc(C(=O)N(C)C)cc3)cc2)c1 (stereo partly drawn),i
COCCNC(=O)C[C@H]1C[C@H]2c3cc(NC(=O)Nc4ccccc4F)ccc3O[C@H]2[C@H](CO)O1,i
SMILES,DUX4 txn inh
O=C(C[C@@H]1CC[C@@H](NS(=O)(=O)c2ccc(F)cc2)[C@@H](CO)O1)N1CCN(c2ccccc2)CC1,i
Cc1ccccc1-c1ccc2c(c1)O[C@H](CN(C)C(=O)Nc1ccc(C(F)(F)F)cc1)[C@H](C)CN([C@@H](C)CO)S2(=O)=O,i
CS(=O)(=O)N1CC2(C1)[C@@H](c1ccccc1)[C@H](CO)N2C(=O)C1CCC1,i
Cc1ccccc1S(=O)(=O)N1C[C@@H]2N[C@H](C1)C2c1ccc(/C=C/c2ccccc2)cc1 (stereo partly drawn),-37.2
C[C@H](CO)N1C[C@H](C)[C@@H](CN(C)Cc2cccc(C(F)(F)F)c2)OCc2ccccc2-c2ccccc2C1=O,-42.4
COc1ccc(C[C@@H]2CCn3nncc3COC[C@@H](c3ccccc3)NC2=O)cc1,i
C[C@H](CO)N1C[C@H](C)[C@H](CN(C)S(=O)(=O)c2cccc(F)c2)OCc2ccccc2-c2ccccc2C1=O,-21
